AI-2 QS modul = Vibrio harveyi AI-2 quorum sensing modulators, primary screen, JMH597 strain, luminescence/OD600 ratio. Vibrio harveyi JMH597 AI-2 luminescence/OD600 ratio, 9 h; stronger effect = lower value; strain lacks LuxN and CqsS sensors; 0 = neutral-control median. activity change, % at 7.5 µM. 300,000 tested, 0.4% active. AID 2094, 2009; in the data active = activity change below about -75%, passing the limit was not always enough; inconclusive = no clear call, values can overlap the other calls;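 note: luminescence divided by OD600 gain over 9 h not by final OD600 alone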
NTR1 ag = agonists of human NTR1, primary screen, imaging, U2OS cells, beta-arrestin-GFP, high content; Neurotensin receptor type 1 (Homo sapiens), P30989; 330,000 tested, 0.17% active; NTR1-U2OS beta-arrestin-GFP spot imaging, agonist mode; activation, % at 20 µM; AID 493036, 2011;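 active = activation at or above 40% of the spot to cytoplasm intensity ratio, with at least 20 cells analyzed; inconclusive = wells under 20 cells, flagged as cytotoxic or low count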
Target sequence (P30989 whole entry, looked up): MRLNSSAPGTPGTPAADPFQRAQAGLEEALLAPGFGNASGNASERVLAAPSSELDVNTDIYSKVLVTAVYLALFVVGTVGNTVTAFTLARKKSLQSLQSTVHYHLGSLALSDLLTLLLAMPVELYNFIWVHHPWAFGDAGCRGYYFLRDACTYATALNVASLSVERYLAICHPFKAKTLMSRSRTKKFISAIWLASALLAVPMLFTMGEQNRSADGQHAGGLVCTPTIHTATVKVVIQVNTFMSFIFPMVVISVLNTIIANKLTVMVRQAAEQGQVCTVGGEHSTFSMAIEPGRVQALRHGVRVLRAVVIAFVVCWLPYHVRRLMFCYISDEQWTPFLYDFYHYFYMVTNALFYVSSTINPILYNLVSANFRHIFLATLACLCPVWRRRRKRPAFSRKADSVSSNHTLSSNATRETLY
VLA-4 inh = inhibition in human VLA-4 binding assay, primary screen, VLA-4 allosteric modulator project, MLPCN library, flow cytometry, VLA-4 expressing cells; Integrin alpha-4 (Homo sapiens), P13612; ligand binding flow cytometry; inhibition, % (about 7 µM as worked out from the volumes in the protocol); 330,000 tested, 0.2% active; in the data active = inhibition above about 50%
DSG3 Ab inh = inhibitors of pemphigus antibody binding to DSG3, primary screen, biochemical, bead-based, flow cytometry, scFv-GFP; DSG3-coupled beads, scFv-anti-DSG3-GFP binding; stronger effect = lower value; binding (percent of control), % at 10 µM; 310,000 tested, 0.48% active; AID 588358, 2011;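 active = binding more than 3 SD below its plate's average and above zero; inconclusive = below that plate limit but binding exactly zero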;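 note: hits lower antibody fragment binding to DSG3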
Large screens that a line does not name were inactive. An excerpt weighted towards active compounds, which were near 1.1% of everything screened.

O=C(O)c1cccc(-n2cccc2/C=C2/NC(=O)N(c3ccc(Cl)cc3)C2=O)c1	DSG3 Ab inh 41 (no result: AI-2 QS modul, NTR1 ag, VLA-4 inh)
COc1ccc(N2CCN(S(=O)(=O)c3ccc(C(=O)NC4CCCC4)cc3)CC2)cc1	DSG3 Ab inh 75
C[C@@H]1CN([C@H](C)CO)C(=O)CCCn2nncc2CO[C@H]1CN(C)Cc1ccc(-c2ccccc2)cc1	none (no result: AI-2 QS modul, NTR1 ag, VLA-4 inh)
COc1ccc2nc(N3CCCC(C(=O)NCCc4ccc(OC)c(OC)c4)C3)sc2c1 (stereo unspecified)	none
Cc1oc2c(CN3CCC(C)CC3)c(O)ccc2c(=O)c1-c1ccccc1	none
CCN1/C(=C/C=C/c2sc3ccccc3[n+]2CC)Sc2ccccc21	DSG3 Ab inh -10 (no result: VLA-4 inh)
Cc1cc(O)c2c(c1O)C(=O)[C@]13C(=C2O)C(=O)[C@@H]2[C@@H](O)[C@H]1[C@@H]1[C@H](O)[C@H]3C(=O)C3=C(O)c4c(O)cc(C)c(O)c4C(=O)[C@]312	DSG3 Ab inh -15 (no result: AI-2 QS modul)
O=C(Nc1nc(-c2ccccn2)cs1)c1ccc(Cl)s1	AI-2 QS modul -197
CC1(C)CCC[C@@]2(C)CC=C(C(=O)O)[C@@H]3C[C@]312	none (no result: DSG3 Ab inh)
COc1ccc(OC)c(C(C[N+](=O)[O-])c2c(C)cc3ccccn23)c1 (stereo unspecified)	NTR1 ag 50
O=C(Nc1ccc(Cl)c(Cl)c1)c1ccc(Cl)c(Cl)c1	none
CC(=O)Nc1ccc(S(=O)(=O)Nc2nc3cc4c(cc3nc2Cl)OCCO4)cc1	none
COc1cc(Sc2ccc(C)cc2)c(OC)cc1N	DSG3 Ab inh 80
COc1ccc(C(=O)NC(=S)Nc2ccc(N3CCCC3)cc2)cc1	DSG3 Ab inh 19
Cc1ccccc1C(=O)c1cccn1CC(=O)NC(C)c1ccccc1 (stereo unspecified)	none
Cc1ccc2nc(Cl)c3nnnn3c2c1	AI-2 QS modul -86
CCOc1ccccc1N1CCN(CC(O)COC2CCCc3ccccc32)CC1 (stereo unspecified)	DSG3 Ab inh -39 (no result: AI-2 QS modul)
COc1ccc(-n2ccc(=O)c(C(=O)Nc3ccc(S(=O)(=O)Nc4nccs4)cc3)n2)cc1	DSG3 Ab inh 49
Cc1cc(=O)[nH]c(N2CCCNCC2)n1	none
C=CCOc1ccc(/C=C/C(=O)OCC(=O)NCc2ccco2)cc1	none
Cc1nn(-c2ccccc2)c2[nH]c(=O)c(CNc3ccc(N4CCOCC4)cc3)cc12	DSG3 Ab inh 76
CCn1c(CC(=O)Nc2ccc(F)cc2)nnc1SCC(=O)NC1=NCCS1	DSG3 Ab inh -62
CCCC(C)c1nnc(NC(=O)CN2C(=O)c3ccccc3C2=O)s1 (stereo unspecified)	AI-2 QS modul -88
Cc1cc(C(C)(C)C)cc(C)c1CC1=NCCN1	none
CS(=O)(=O)c1ccc(C(=O)OCC(=O)NC23CC4CC(CC(C4)C2)C3)cc1[N+](=O)[O-]	NTR1 ag 68
O=c1c2cc(-c3ccccc3)sc2ncn1-n1cccc1	DSG3 Ab inh 82
CNC(=O)c1nnsc1S(=O)(=O)c1ccc(Cl)cc1	AI-2 QS modul -95 (no result: VLA-4 inh)
CCOc1ncccc1C(=O)NCC(c1ccco1)N1CCCCC1 (stereo unspecified)	none (no result: AI-2 QS modul)
C[C@H](CO)N1C[C@H](C)[C@@H](CN(C)Cc2ccccc2)OCc2cnnn2CCCC1=O	DSG3 Ab inh 91 (no result: AI-2 QS modul, NTR1 ag, VLA-4 inh)
COc1ccc(S(=O)(=O)N2CCC(NC(=O)c3ccccc3)CC2)cc1	none
Cc1nc2ccc(S(=O)(=O)NCC(=O)NC(C)c3ccccc3)cc2s1 (stereo unspecified)	AI-2 QS modul -97
CCn1c(CC(=O)Nc2ccccc2Cl)nnc1SCC(=O)NC1CCCC1	DSG3 Ab inh 86
Cc1c(NC(=O)c2cc(-c3ccc(F)cc3)nc3ccccc23)c(=O)n(-c2ccccc2)n1C	DSG3 Ab inh 67 (no result: AI-2 QS modul)
CCSc1nnc(NC(=O)c2ccccn2)s1	AI-2 QS modul -121
O=c1cc(-c2ccccc2)nc(Sc2ccc([N+](=O)[O-])cc2[N+](=O)[O-])[nH]1	DSG3 Ab inh 81
